Here are results for 20 compounds from PubChem BioAssay (NCI).

Assay [1] in a line: NCI Yeast Anticancer Drug Screen. Data for the rad50 strain (AID 155).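 Further: 0% = growth of vehicle-only cultures of the same strain.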 To be noted: S. cerevisiae rad50 strain growth inhibition; at 50.0 µM; stronger effect = higher value. In a few lines:
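Growth of the mutant yeast was measured after compound exposure and referenced to vehicle-treated cultures.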

Assay [2] in a line: NCI Yeast Anticancer Drug Screen. Data for the mec2-1 strain (AID 157). To be noted: S. cerevisiae mec2-1 strain, at 50.0 µM, stronger effect = higher value. In a few lines: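 Growth inhibition is read against vehicle-treated controls after compound exposure of the mec2-1 yeast strain, which is defective in DNA damage repair or cell cycle control.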
Assay [3] is described as follows: NCI Yeast Anticancer Drug Screen. Data for the sgs1 mgt1 strain (AID 161).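 Further: 0% = growth of cultures given vehicle only.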 To be noted: S. cerevisiae sgs1 mgt1 strain, at 50.0 µM, stronger effect = higher value. In a few lines:
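Percent growth inhibition was derived by comparing compound-exposed mutant yeast with vehicle-exposed cultures. The strain carries alterations in DNA damage repair.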

The nature of assay [4]: NCI Yeast Anticancer Drug Screen. Data for the cln2 rad14 strain (AID 165).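 Further: 0% = growth equal to vehicle treated cultures.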 To be noted: S. cerevisiae cln2 rad14 strain, at 50.0 µM, stronger effect = higher value. In outline: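 Growth inhibition, relative to vehicle-treated controls, is the read-out. The test organism is a yeast strain with defined genetic alterations, cln2 rad14.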
Assay [5] is described as follows: NCI Yeast Anticancer Drug Screen. Data for the bub3 strain (AID 167). To be noted: S. cerevisiae bub3 mutant strain, at 50.0 µM, stronger effect = higher value. In a few lines: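 Whole-cell yeast assay. The mutant strain was incubated with compounds, and growth inhibition was determined by comparison with vehicle-treated cells.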
The nature of assay [6]: NCI Yeast Anticancer Drug Screen. Data for the mlh1 rad18 strain (AID 175). To be noted: S. cerevisiae mlh1 rad18 strain growth inhibition; at 50.0 µM; stronger effect = higher value. In a few lines: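 Cells of a genetically altered yeast strain, deficient in DNA damage repair, were treated with compound. Their growth was then compared with that of vehicle-treated cultures to give inhibition.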

The panel holds about 79,000 compounds, 15% with a hit somewhere; the sample as a whole holds those more often. A number with no mark means an inactive call. Calls of active or inactive are those of the source. No stated cut-off is given here; in the data, active means growth inhibition above about 70%; inactive means the rest.

As to `COc1ccc(-c2csc(N)n2)cc1OC`, the growth inhibition in assay [1] was 2.15%; in assay [2] it was -3.9%; in assay [3], 4.4%; in assay [4] it was -66.7%; in assay [5], -10.4%; in assay [6], 1.9%.

For the compound `CC#CC#C/C=C1/C=CC2(CC=CO2)O1` (stereo not given), the growth inhibition in assay [1] is 1.55%; in assay [2], 7.95%; in assay [3], 9.85%; in assay [4], 12.3%; in assay [5], 25.3%; in assay [6], 29.6%.

As for `COc1ccc(/C(Cl)=C/c2cc(OC)ccc2OC)cc1`, the growth inhibition in assay [1] was -5.1%; in assay [2], -10.7%; in assay [3], -26.9%; in assay [4] it was -0.25%; in assay [5] it was -30.2%; in assay [6] it was -9.05%.

As to `CNC1NC(=O)c2ccccc2N1Cc1ccc(F)cc1` (stereo not given), the growth inhibition is 5.7% in assay [1]; 4.5% in assay [2]; -23.1% in assay [3]; -19.6% in assay [4]; -12.1% in assay [5]; -4.25% in assay [6].

`COc1ccc(C(C)c2cc3c(cc2OC)OCO3)cc1OC` (stereo not given): the growth inhibition is -4.95% in assay [1]; -6.7% in assay [2]; 11.1% in assay [3]; 5.2% in assay [4]; 16.9% in assay [5]; 25.3% in assay [6].

With `CC(N(N=O)c1cccc(Cl)c1)S(=O)(=O)O` (stereo not given), the growth inhibition in assay [1] is 7.25%; in assay [2], 4.8%; in assay [3], -6.45%; in assay [4] it was 22.6%; in assay [5], 5.55%; in assay [6] it was -0.4%.

Regarding `CC(CC(C(=O)N(C)C)(c1ccccc1)c1ccccc1)[N+](C)(C)[O-]` (stereo not given), the growth inhibition in assay [1] was 5.5%; in assay [2], 17.4%; in assay [3] it was 0.1%; in assay [4], 11.9%; in assay [5] it was 13.3%; in assay [6], 3.8%.

In the case of `CCN(CC)c1nc(N(C)C)nc(N(C)C)n1`, the growth inhibition was -9% in assay [1]; -4.3% in assay [2]; 2.15% in assay [3]; -7.25% in assay [4]; 18.7% in assay [5]; 7% in assay [6].

`O=C(O)c1c(Br)c(Br)c(Br)c(Br)c1C(=O)Nc1ccc(Cl)c(Cl)c1`: the growth inhibition was -1.05% in assay [1]; 5.15% in assay [2]; -0.75% in assay [3]; -11.1% in assay [4]; 0% in assay [5]; -21% in assay [6].

Take `O=C(c1ccc(Cl)cc1)c1nnc(Cl)s1`: the growth inhibition in assay [1] was -4.7%; in assay [2] it was 2.2%; in assay [3], -6.7%; in assay [4], -10.8%; in assay [5], 24.8%; in assay [6], 2.3%.

`COC(=O)c1cc2ccccc2[nH]1`: the growth inhibition in assay [1] is 4%; in assay [2] it was 8%; in assay [3], -7.6%; in assay [4] it was -15.3%; in assay [5] it was -11.9%; in assay [6] it was -13.8%.

As for `CC(C)C(=O)OC1c2cc(OCCN(C)C)ccc2CC1C` (stereo not given), the growth inhibition in assay [1] is -11%; in assay [2] it was -6.75%; in assay [3] it was -8.3%; in assay [4], -27.9%; in assay [5] it was -5.95%; in assay [6], -33.9%.

As for `Cc1ccc(S(=O)(=O)CO)cc1`, the growth inhibition is 0.5% in assay [1]; -3.2% in assay [2]; 14.3% in assay [3]; -51.5% in assay [4]; -27.9% in assay [5]; 11% in assay [6].

Take `Oc1cc(O)cc(/C=C/c2ccc(O)c(O)c2)c1`: the growth inhibition in assay [1] is 5.2%; in assay [2], -2.35%; in assay [3], 6%; in assay [4] it was 5.95%; in assay [5] it was 18.4%; in assay [6], 18.6%.

As for `CCOC(=O)CCN(CC1CC=CCC1)c1cc(O)c2c(c1O)C(=O)c1ccccc1C2=O` (stereo not given), the growth inhibition in assay [1] was -70.6%; in assay [2], -4.75%; in assay [3], -21.5%; in assay [4] it was -2.55%; in assay [5], 2%; in assay [6], -9.85%.

With `CCCCCCCCCCC(CCCCCCCCCC)C1CCCC1`, the growth inhibition in assay [1] was -12.3%; in assay [2], 16.1%; in assay [3], 0.7%; in assay [4] it was -14.6%; in assay [5], -12.8%; in assay [6], -12.9%.

For `O=c1c2cccnc2ncn1CCCN1CCCCC1`, the growth inhibition in assay [1] is -23.8%; in assay [2], 1.85%; in assay [3], 9.25%; in assay [4], -7.5%; in assay [5], 5.65%; in assay [6], -6.25%.

On to `CC(=O)NC(C)(C)C1CCC(C)CC1` (stereo not given), for which the growth inhibition in assay [1] is -7.95%; in assay [2], 5.45%; in assay [3], 1.55%; in assay [4], 8.05%; in assay [5], 9.65%; in assay [6], -38.8%.

With `O=[N+]([O-])c1ccc(Cl)c(OCCCBr)c1`, the growth inhibition was 10.3% in assay [1]; 39.5% in assay [2]; 48.6% in assay [3]; 14.9% in assay [4]; 57.2% in assay [5]; 70.3% (active) in assay [6].

With `COc1ccc(/C=C2\N=C(c3cccc(Cl)c3)OC2=O)cc1OC`, the growth inhibition in assay [1] was 14.6%; in assay [2] it was 4.25%; in assay [3], 18.2%; in assay [4], 12.2%; in assay [5] it was 6.3%; in assay [6] it was -7.85%.
